The list is not random: actives were taken first. Their share in the collection is about 1.4%.
Pyk2 oligo antag: antagonists of Pyk2 self-association, primary screen, Q293 cells, FERM NanoBiT luminescence, HTS; Protein-tyrosine kinase 2-beta (Homo sapiens), Q14289; active compounds read low; z-score (the deposit names both 25 µM and 10 µM); 99,000 compounds, 0.83% hits;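 active means Z-score of -3 or lower, scaled per plate to the spread of control and sample wells; inactive means z-score above -3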;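 further: negative z-score means lost luminescence so less FERM oligomerization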
Target sequence (Q14289 whole entry, looked up): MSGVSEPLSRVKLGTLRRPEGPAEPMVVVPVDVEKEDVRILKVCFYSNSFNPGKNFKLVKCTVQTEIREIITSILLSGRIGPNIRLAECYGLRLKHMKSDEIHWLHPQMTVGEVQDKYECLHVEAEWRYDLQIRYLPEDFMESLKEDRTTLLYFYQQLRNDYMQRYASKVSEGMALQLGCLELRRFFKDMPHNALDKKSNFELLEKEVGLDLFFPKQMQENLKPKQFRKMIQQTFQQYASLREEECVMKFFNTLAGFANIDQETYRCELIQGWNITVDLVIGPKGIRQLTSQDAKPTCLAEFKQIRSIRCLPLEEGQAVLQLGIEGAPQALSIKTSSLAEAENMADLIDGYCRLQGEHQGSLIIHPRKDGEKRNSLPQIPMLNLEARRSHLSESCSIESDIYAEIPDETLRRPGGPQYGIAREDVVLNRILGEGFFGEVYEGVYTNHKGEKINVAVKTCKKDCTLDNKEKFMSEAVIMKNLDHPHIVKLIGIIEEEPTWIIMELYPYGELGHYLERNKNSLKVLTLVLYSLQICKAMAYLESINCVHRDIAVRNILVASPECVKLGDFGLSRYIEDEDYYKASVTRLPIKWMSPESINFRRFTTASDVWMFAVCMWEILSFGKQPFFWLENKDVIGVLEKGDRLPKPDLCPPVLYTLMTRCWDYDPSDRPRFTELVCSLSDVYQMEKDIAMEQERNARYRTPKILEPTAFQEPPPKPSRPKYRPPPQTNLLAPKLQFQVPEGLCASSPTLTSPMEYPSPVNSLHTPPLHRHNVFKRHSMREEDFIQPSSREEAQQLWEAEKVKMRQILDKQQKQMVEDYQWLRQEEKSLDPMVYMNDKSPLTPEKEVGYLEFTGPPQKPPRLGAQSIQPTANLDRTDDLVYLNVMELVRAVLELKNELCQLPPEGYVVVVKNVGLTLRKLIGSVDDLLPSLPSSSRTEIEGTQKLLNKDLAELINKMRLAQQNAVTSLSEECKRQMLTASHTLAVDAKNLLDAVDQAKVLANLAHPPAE
IL1B NFkB inh: inhibitors of IL-1B driven NFkB p65 nuclear import, primary screen, imaging, HUVEC, IL-1B stimulus, high-content imaging; 94,000 compounds, 0.43% hits; inhibition, % at 2 µM; HUVEC IL-1B NFkB p65 nuclear translocation imaging;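 active means inhibition above about 30% together with a positive call from visual inspection of the well image, limit read from the data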;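 further: nuclear over cytoplasmic p65 intensity ratio measured by imaging; 0% = IL-1B stimulated DMSO wells and 100% = unstimulated DMSO wells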
Phagocyt inh: inhibitors of macrophage phagocytosis, primary screen, imaging, J774A.1 cells, IgG beads; J774A.1 macrophage IgG-bead phagocytosis; inhibition, % at 5 µM; 110,000 compounds, 0.07% hits;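 active means inhibition above the mean of the plate negative controls plus 5 SD, cut at about 13% in these data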;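 further: phagocytic index as fraction of beads internalized from green versus red external bead signal; plate controls were DMSO negative control for no effect and cytochalasin-D positive control for full effect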
HUVEC tox IL1B: cytotoxicity in IL-1B stimulated HUVEC, primary screen, cytotoxicity control for IL-1B NFkB translocation project, imaging, Hoechst nuclear count, IL-1B stimulus | 94,000 compounds, 0.41% hits | HUVEC cell count loss | cell count reduction, % at 2 µM;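 active means cell count reduction more than 3 SD above the screen-wide mean, cut at about 70% in these data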;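 further: normalized per plate to untreated control cells as the no-loss baseline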
IL1B NFkB pot: enhancers of NFkB p65 translocation in HUVEC – imaging, IL-1B stimulus, high-content imaging, primary screen | 94,000 compounds, 0.3% hits | HUVEC IL-1B NFkB p65 nuclear translocation imaging | AID 819, 2007 | activation, % at 2 µM;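 active means activation above 40%, about the mean plus 3 SD, also judged a hit on visual image review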;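 further: percent activation is computed from the nuclear over cytoplasmic p65 intensity ratio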
Starred values were filed as active, the others as inactive; ? = inconclusive; . = no result shown.

SMILES	Pyk2 oligo antag	IL1B NFkB inh	Phagocyt inh	HUVEC tox IL1B	IL1B NFkB pot
O=C(CCN1CCc2ccccc2C(c2ccccc2)C1)c1ccc2c(c1)OCCO2 (stereo not drawn)	1.4	34*	0	-117	-34
Clc1ccc(-c2noc(CCCOc3ccccc3)n2)cc1	0.89	84*	.	-10	-84
CC1CN(C(=O)c2scc3c2OCCO3)CC(C)O1 (stereo not drawn)	-0.69	80*	.	93*	-80
CCN(CC)S(=O)(=O)c1ccc(NC(=O)C(OC)c2ccccc2)cc1 (stereo not drawn)	0.55	98*	-2	90*	-98
COc1ccc(N2CCN(C(=O)CSc3nnc4c(C)cc5cc(C)ccc5n34)CC2)cc1	-0.89	24	-2	92*	-24
COc1ccccc1NC(=O)CCC(=O)N/N=C(/C)c1ccc(C)cc1	.	.	-5	.	.
O=C1CC(c2ccc(F)cc2)Cc2nc(NCC3CCCO3)ncc21 (stereo not drawn)	0.58	48*	2	-8	-48
CCCNc1nc2c(c(=O)n(C)c(=O)n2C)n1CCc1ccccc1	0.14	100*	4	-31	-100
CCOc1cc(S(=O)(=O)NCCc2cccc(C)c2)c(OCC)cc1-n1cnnn1	0.82	35*	1	17	-35
CC(C(=O)Nc1ccccc1F)N1C(=O)c2ccccc2C1=O (stereo not drawn)	0.8	1	-1	-1	-1
Cc1cc(=O)oc2c1ccc1oc(/C(=N/O)c3ccccc3)c(C)c12	-3.7*	-4	-1	-18	4
CCOC(=O)c1c(NC(=O)C2CCCO2)sc(C(=O)OC(C)(C)C)c1C (stereo not drawn)	-0.36	99*	-2	19	-99
Cc1onc(-c2ccccc2Cl)c1C(=O)Nc1ccccc1	0.13	0	.	-13	0
CCOC(=O)Cc1csc(SCC(=O)NC2CCCCC2)n1	.	.	-3	.	.
CCN(CC)S(=O)(=O)c1ccc(C)c(C)c1	0.35	11	-1	-126	-11
Cc1ccc(C)c(C(=O)Cn2ncc(Cl)c(Cl)c2=O)c1	-0.74	43*	-1	15	-43
CCOC(=O)CC12CN3CN(C1)CC(CC(=O)OCC)(C3)C2=O	0.46	-7	-1	-36	7
CCc1ccc2c(c1)c(N=NC1=NC(=O)CS1)c(O)n2C	-2.8	5	-1	19	-5
Cc1nc(SCC(=O)N(C)C2CCCCC2)[nH]c(=O)c1Cc1ccccc1	0.22	-13	-2	-98	13
CCOc1cc(-c2cc(-c3ccccc3)nc(N)c2C#N)ccc1O	-3.4*	-14	0	-12	14
CCC1Oc2ccccc2N(CC(=O)NCCCN2CCC(C)CC2)C1=O (stereo not drawn)	0.27	.	-1	.	.
C=CCNC(=O)COC(=O)COc1ccc(Cl)cc1C	0.83	7	0	21	-7
O=C(CN(Cc1ccco1)C(=O)c1ccccc1)Nc1ccc(Cl)c(Cl)c1	-3.7*	-12	.	-16	12
CCOC(=O)C1=C(Cc2ccc(F)cc2)C(=O)c2ccccc2C1=O	-0.8	-59	0	1	59*
Cc1csc(NC(=O)c2ccco2)n1	0.81	-44	-1	-24	44*
SMILES	Pyk2 oligo antag	IL1B NFkB inh	Phagocyt inh	HUVEC tox IL1B	IL1B NFkB pot
CCOc1cc(-c2cc(-c3ccc(N)cc3)nc(N)c2C#N)ccc1O	-3.8*	1	0	-20	-1
Cc1cc(S(=O)(=O)Nc2cccc(O)c2)c(C)s1	0.04	-16	-1	2	16
c1ccc(OCCSc2nnnn2-c2ccccc2)cc1	-2.4	-1	0	-10	1
COc1ccc(C(=O)OCC(=O)NCc2ccc3c(c2)OCO3)cc1[N+](=O)[O-]	.	.	-7	.	.
O=C(Nc1ccc(F)cc1)c1cccc2c1C(=O)N(Cc1ccccn1)C2	0.11	10	0	94*	-10
C=CCNCc1cccn1-c1sc2c(c1C#N)CCCC2	-0.12	31*	-2	8	-31
COc1cc(OC)cc(-c2cc3nc(C)cc(N4CCN(C(=O)c5ccco5)CC4)n3n2)c1	.	-42	-1	2	43*
CCn1c(SC)nnc1-c1ccc(S(=O)(=O)N2CCCCC2)cc1	0.3	14	.	25	-14
COc1ccc(OC(C)C(=O)NCc2cccnc2)cc1 (stereo not drawn)	-0.1	13	3	93*	-13
Cc1ccc(C)c(/C(O)=C2\C(=O)C(=O)N(Cc3cccnc3)C2c2cccnc2)c1 (stereo not drawn)	0.93	-87	.	-6	?
CCN1CCN(C(=O)Cn2c(=O)sc3ccccc32)CC1	.	-9	0	3	9
CC1CCCCC1NC(=O)c1nn(C)c(=O)c2ccccc12 (stereo not drawn)	0.39	-78	.	-9	78*
Clc1ccc(-c2noc(COc3ccccc3)n2)cc1	0.35	.	0	.	.
c1ccc(Oc2cccc(OCCCCSc3ncccn3)c2)cc1	-3.3*	5	.	10	-5
CCOC(=O)c1c(-c2ccccc2)nc2ccc(Cl)cn12	-0.49	-12	.	-15	11
O=C(O)C1C2C=CC(O2)C1C(=O)Nc1ccc(S(=O)(=O)N2CCc3ccccc32)cc1 (stereo not drawn)	0.23	49*	2	3	-49
CC(Nc1ccc(Br)cn1)c1cc(Cl)ccc1O (stereo not drawn)	-3.5*	0	-1	34	0
CCOc1cc(-c2c(C#N)c(N)nc3c2CCCC3)ccc1O	-1.9	.	-1	.	.
O=C(O)C1CCCCC1C(=O)NCc1cn2ccccc2n1 (stereo not drawn)	.	.	-2	.	.
Cc1c(C(=O)O)oc2ccc(S(=O)(=O)NCc3ccc4c(c3)OCO4)cc12	-0.37	0	-1	22	0
Cc1cc(N2CCN(C(=O)c3ccco3)CC2)n2nc(-c3cccc(F)c3)cc2n1	-0.79	7	1	-6	-7
Cn1c(=O)c2c(nc(NCc3ccc4c(c3)OCO4)n2Cc2ccccc2)n(C)c1=O	-1.7	2	-1	0	-2
CC1CCCC(NC(=O)COC(=O)c2ccc(S(=O)(=O)N3CCOCC3)cc2)C1C (stereo not drawn)	1.4	-2	-4	0	2
COc1ccc(-n2c(Cn3c(=O)sc4ccccc43)nnc2SCC(N)=O)cc1	.	8	0	-5	-8
COCCN1C(=O)C(=O)/C(=C(/O)c2ccc3c(c2)OCCO3)C1c1ccc(C(=O)OC)cc1 (stereo not drawn)	-0.52	-24	-2	-26	24
COc1ccc(-n2c(Cc3cccn3C)nnc2SCC(=O)NCC2CCCO2)cc1 (stereo not drawn)	.	37*	1	11	-37
CCc1nc2ccccc2c(C(=O)OCC(=O)Nc2cccc(S(=O)(=O)N3CCOCC3)c2)c1C	-4.7*	-1	.	-9	1
On1onc2c3cc(-c4ccccc4)nc3ccc21	-2.8	1	4	35	-1

Source: PubChem BioAssay (several laboratories)
